D1 agonist – Allosteric Agonists of the Human D1 Dopamine Receptor: qHTS | D(1A) dopamine receptor (Homo sapiens), P21728 | HEK293 T-REx D1 cells, calcium flux, agonist mode | activation, % at 2 µM | actives 1% (n = 360,000); also: 0% is about no effect
Target sequence (P21728 whole entry, looked up): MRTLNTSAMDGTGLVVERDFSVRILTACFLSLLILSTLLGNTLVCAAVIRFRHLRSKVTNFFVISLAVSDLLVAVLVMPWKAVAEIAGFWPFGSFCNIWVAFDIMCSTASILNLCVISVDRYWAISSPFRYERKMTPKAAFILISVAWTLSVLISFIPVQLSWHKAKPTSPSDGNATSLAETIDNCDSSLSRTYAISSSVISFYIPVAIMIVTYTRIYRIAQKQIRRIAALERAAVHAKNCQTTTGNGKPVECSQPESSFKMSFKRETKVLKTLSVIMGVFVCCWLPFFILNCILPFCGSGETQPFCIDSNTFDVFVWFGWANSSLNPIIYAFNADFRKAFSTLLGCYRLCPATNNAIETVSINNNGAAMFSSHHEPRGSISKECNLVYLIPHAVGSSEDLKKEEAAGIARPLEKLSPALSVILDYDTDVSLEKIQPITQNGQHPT
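Agonism was scored from calcium flux recorded over 180 s (1 read/s) after pintool compound addition, following a 10-cycle baseline. Cells were inducible force-coupled HEK293 TREx D1, plated overnight at 30 C and loaded with no-wash calcium dye.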
TRHR agonist – qHTS for Small Molecule Agonists and Allosteric Enhancers of Human TRH Receptor: Primary Screen for Agonists; Thyrotropin-releasing hormone receptor (Homo sapiens), P34981; TRHR cells, calcium flux fluo-8, FDSS agonist mode; activation, % at 2 µM; actives 0.18% (n = 360,000); AID 493084, 2011; also: 0% is about no effect
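Agonist-mode FDSS calcium read (Ex 480/Em 530, 1 s cycles) in 1536-well TRHR cells with fluo-8 dye, after 10-cycle baseline and 23 nL compound addition; TRH at EC20 (10 nM final) added afterwards for the enhancer phase.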
TRHR enhancer – qHTS for Small Molecule Agonists and Allosteric Enhancers of Human TRH Receptor: Primary Screen for Enhancers; enhancement, % at 2 µM; TRHR cells, fluo-8 calcium fluorescence, EC20 TRH enhancement; actives 0.66% (n = 360,000); AID 493056, 2011; in the data active = enhancement above about 30%; also: 0% is about no effect
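TRHR-expressing cells loaded with fluo-8 calcium dye were read kinetically (ex 480/em 530) during compound addition, then stimulated with an EC20 of TRH (10 nM final). Enhancement of the Gq-mediated intracellular calcium response was scored.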
D1 potentiator – Potentiators of Human D1 Dopamine Receptor: qHTS. AID 504651, 2011. HEK293 TREx D1 cells, calcium flux, dopamine EC20 potentiation. actives 0.036% (n = 360,000). potentiation, % at 10 µM. D(1A) dopamine receptor (Homo sapiens), P21728; in the data active = potentiation above about 30%; also: 0% is about no effect
D1 antag – Antagonist of Human D 1 Dopamine Receptor: qHTS. activity change, negative = inhibition, % at 10 µM. AID 504652, 2011. D(1A) dopamine receptor (Homo sapiens), P21728. HEK293 TREx D1 cells, calcium flux, dopamine EC80; hits give low values. actives 3.2% (n = 360,000); in the data active = activity change below about -30%; also: % is scaled to controls: 0 for no effect and ±100 for the full control effect
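Using tetracycline-induced force-coupled D1 Hek293 cells and a calcium dye, signals were followed for 180 s after compound, then for 180 s after EC80 dopamine, to detect inhibitors.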
* hit, by the source's call. Shown are actives, neighbours in structure and some others; about 4.7% of the full set was active somewhere. Rule as the data show it, unless noted: active = activation above about 30%; inactive = the rest.

SMILES	D1 agonist	TRHR agonist	TRHR enhancer	D1 potentiator	D1 antag
O=C(CSc1ncnc2sccc12)Nc1ccccc1	7	-1	-6	-9	-61*
O=C(Cc1ccccc1)Nc1ccc(NC(=O)Cc2ccccc2)c(Cl)c1	2	0	-6	0	-36*
CCOc1cccc2sc(N(CCN(C)C)C(=O)c3cc4ccccc4cc3OC)nc12	33*	0	8	6	-70*
CN(c1ncnc2onc(-c3cccc(Cl)c3)c12)C1CCCCC1	0	-1	6	9	20
Cc1ccc(N2C(=O)/C(=C\c3ccc(C(C)C)cc3)N=C2SC2CCOC2=O)cc1 (stereo unspecified)	2	0	-3	-10	-38*
CC(C)(C)n1c(O)c2ccc(C(=O)N=NC(=O)c3ccccc3)cc2c1O	9	-1	2	0	-31*
CCOC(=O)C1CCCN(S(=O)(=O)Cc2ccccc2)C1 (stereo unspecified)	1	-1	12	-7	-64*
Cc1ccccc1S(=O)(=O)Cc1ccc(C(=O)NC2CCCCC2C)o1 (stereo unspecified)	1	-1	-2	-6	-17
O=C(NCCc1ccccc1)C1CCCN1S(=O)(=O)c1cccc2nsnc12 (stereo unspecified)	5	0	-2	0	-3
CC(C)OCc1cc(CN2CCN(c3ccccc3)CC2)c(O)c2ncccc12	-2	-2	-3	-3	0
CCc1ccc(C(=O)CC2(O)C(=O)N(Cc3ccc(C)cc3)c3ccccc32)cc1 (stereo unspecified)	-1	0	-7	2	-4
CCN1c2ccccc2-c2nc(SCC(=O)Nc3cccc(C(F)(F)F)c3)ncc2S1(=O)=O	5	0	-4	-2	10
NS(=O)(=O)c1ccc(NC(=O)/C=C/c2cccc(Cl)c2)cc1	1	0	15	-2	-9
CSc1ccc(S(=O)(=O)NCCOc2ccccc2C)cc1	9	0	-3	-7	-31*
CN(C(=O)CSc1nc2ccccc2n1CC(=O)NCc1ccc(F)cc1)c1ccc(F)cc1	11	5	-6	0	-32*
CCOC(=O)N1CCN(C(=O)C2CCC(=O)N(Cc3cccc(C(F)(F)F)c3)C2)CC1 (stereo unspecified)	2	0	-2	-2	-24
CCn1c(SCC(=O)N(C)c2c(N)n(Cc3ccccc3)c(=O)[nH]c2=O)nc2ccccc21	1	1	31*	-3	-4
CC(=O)c1ccc(N2CCN(c3ncnc4c3c(-c3ccccc3)cn4-c3cccc(C)c3)CC2)cc1	0	1	-4	-3	-2
CC(C)C(C(=O)NC(C)(C)C)N1C(=O)c2ccccc2C1=O (stereo unspecified)	1	0	-4	-10	9
Cc1ccc(NS(=O)(=O)c2ccc(C(=O)NCC(c3ccco3)N3CCCCC3)cc2)cc1 (stereo unspecified)	39*	4	7	-3	-1
COC(=O)c1ccccc1NC(=O)CSc1nc(-c2ccccc2)cc(C(F)(F)F)n1	4	0	-1	-7	-42*
O=C(COC(=O)c1cc(Cl)ccc1[N+](=O)[O-])NCc1ccc(Cl)cc1Cl	1	0	39*	10	-11
CC1(C(=O)Nc2cccc3ccccc23)CC1(Br)Br (stereo unspecified)	0	-1	-7	-12	-31*
Cc1ccc(NC(=O)C2CCCN(c3nnc(C)c4c(C)n(-c5ccccc5)nc34)C2)cc1Cl (stereo unspecified)	1	0	6	2	12
CCOc1nc(NC(=O)NS(=O)(=O)Oc2cccc(F)c2)nc(-c2ccccc2)n1	-1	-1	2	-2	-1
COc1ccc(C(=O)c2cn(Cc3ccc(F)cc3)c3ccc(C)cc3c2=O)cc1	3	1	-5	8	-6
COc1ccc(C)cc1NC(=O)c1ccc2c(c1)N(Cc1cccc(Cl)c1)C(=O)c1ccccc1S2=O (stereo unspecified)	4	-1	10	-6	6
COc1ccccc1N=C1NC(=O)/C(=C/c2ccc(N(C)C)cc2)S1	108*	22	0	-7	-22
